Bioassay records deposited in PubChem BioAssay by National Center for Advancing Translational Sciences (NCATS).
PI4K2A inh: PI4K2A (human) kinase inhibition; Q9BTU6; purified PI4K2A, ADP-Glo luminescence, 1 h; hits give low values; activity change, negative = inhibition, % at 76.9 µM; actives 0.13% (n = 420,000); AID 1346378; in the data active = activity change below about -50%; inconclusive = mostly about -30% to -49%;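 note: -100% = wells without enzyme as full effect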
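PI4K2A activity was measured by ADP-Glo luminescence: enzyme (4 ug/mL stock) and phosphatidylinositol (1.2 mM stock) in Tris pH 7.5/MgCl2/EGTA/Triton X-100 buffer were reacted with ATP (300 microM stock) for one hour at ambient temperature.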
Tb PFK inh-1: blocks T. brucei phosphofructokinase | T. brucei PFK, ADP-Glo luminescence | actives 0.17% (n = 330,000) | Potency, µM (series often up to 57.5 µM), for inactives: top-dose activity, negative = inhibition, most hits filed as inhibitors | O15648;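 note: potency is the fitted concentration of half-maximal effect; 0% = uninhibited 1x PFK enzyme wells and -100% = no-enzyme wells; nearly all actives have a fitted effect of over 60% in size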
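Compounds were pin-transferred as a titration series up to 57 uM into substrate buffer (0.5 mM F6P, 0.1 mM ATP, pH 8.0), then 1.25 nM PFK was added and reactions ran 45 min before ADP-Glo detection.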
Tb PGK inh: blocks T. brucei phosphoglycerate kinase. P07378. PGK/GAPDH coupled, Kinase-Glo luminescence, 60 min. Potency, µM (top dose mostly 57.5 µM), for inactives: top-dose activity change, negative = inhibition, most hits filed as inhibitors. actives 0.043% (n = 380,000). AID 602233; note: potency is the fitted concentration of half-maximal effect; % is set by controls: 0 for no effect and ±100 for the full control effect; nearly all actives have a fitted effect of over 60% in size
Target sequence (P07378 whole entry, looked up): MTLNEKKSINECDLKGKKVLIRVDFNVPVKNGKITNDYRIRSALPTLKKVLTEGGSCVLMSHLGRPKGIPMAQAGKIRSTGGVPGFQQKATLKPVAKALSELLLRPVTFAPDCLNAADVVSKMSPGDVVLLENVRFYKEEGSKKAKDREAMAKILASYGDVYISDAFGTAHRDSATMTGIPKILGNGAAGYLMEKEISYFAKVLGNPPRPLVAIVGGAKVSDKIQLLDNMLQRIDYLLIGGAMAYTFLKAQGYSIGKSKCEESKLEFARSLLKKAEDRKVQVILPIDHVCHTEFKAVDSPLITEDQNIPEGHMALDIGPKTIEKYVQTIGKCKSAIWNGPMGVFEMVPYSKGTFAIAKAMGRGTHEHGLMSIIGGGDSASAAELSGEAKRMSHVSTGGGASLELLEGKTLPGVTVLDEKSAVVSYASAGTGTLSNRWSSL
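Luminescent ATP detection (Kinase-Glo Plus) follows a 60-minute room-temperature incubation, with wells lacking PGK as controls. Buffer: 100 mM TEA (pH 7.6), 5 mM MgCl2, 0.01% Tween-20. Coupling enzyme GAPDH (100 nM final) supplies unstable 1,3-BPG in-well.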
Pin1 inhibitor: blocks the human prolyl isomerase Pin1 | Pin1 FP peptide displacement, HiFluor488, 10 min | Q13526 | AID 504891 | actives 0.009% (n = 390,000) | Potency, µM (series often up to 115 µM), for the others: top-dose activity, negative = inhibition, actives largely listed as inhibitors; active = well fitted inhibition curve with a large enough effect in the polarisation, with a control signal flat, not every such curve was filed as active; inconclusive = small, poorly fitted or top-dose-only effect, or effect the other way, or a change in a side signal; inactive = no such curve, though single readings can be large or run the other way; the % refers to the polarisation; note: potency is the fitted concentration of half-maximal effect; % is set by controls: 0 for no effect and ±100 for the full control effect
Target sequence (Q13526 whole entry, looked up): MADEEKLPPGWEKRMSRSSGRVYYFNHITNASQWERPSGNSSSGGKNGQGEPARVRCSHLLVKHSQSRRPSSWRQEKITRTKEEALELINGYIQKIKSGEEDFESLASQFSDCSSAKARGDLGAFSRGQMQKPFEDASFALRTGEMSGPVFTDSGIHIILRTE
PI5P4K alpha inh: PI5P4K alpha (human) kinase inhibition; PI5P4Kalpha enzyme, ADP-Glo luminescence, 60 min; hits give low values; max response, %; actives 1.2% (n = 330,000); AID 652105; active = max response of -50% or lower; inconclusive = between -30% and -50%; inactive = -30% or higher; note: value at the top dose of about 77 µM; % is set by controls: 0 for no effect and ±100 for the full control effect
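Luminescence from ADP-Glo served as readout of PI5P4Kalpha activity in a qHTS format. Reaction: enzyme, substrate, compound, ATP at 5 microM final, 60 min at RT.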
TbPFK ATP: inhibits T. brucei PFK measured by ATP depletion; shares compounds with Tb PFK inh-1; Tb PFK enzyme, ATP depletion, Kinase-Glo Plus luminescence; Potency, µM (series often up to 57.5 µM), for inactives: at the top dose inhibition; actives 47% (n = 1,100); AID 504636; calls by dose curve; note: potency is the fitted concentration of half-maximal effect; nearly all actives have a fitted effect of over 60% in size
Tb PFK inh-2: T. brucei PFK enzyme inhibition, hit validation. AID 504637. purified T. brucei PFK, ADP-Glo luminescence, 45 min. Potency, µM (doses to about 57.5 µM), for the others: at the highest dose activity change, negative = inhibition, usual class: inhibitors. shares compounds with Tb PFK inh-1. actives 41% (n = 1,100);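 note: potency is the fitted concentration of half-maximal effect; plate controls were full PFK enzyme control for no effect and no enzyme control for full effect; nearly all actives have a fitted effect of over 60% in size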
* = called active by the depositor. The entries come from a sample that favours hits as a whole. Unless noted, calls come from the whole dose curve; as a rule, active = well fitted curve in the direction sought with a large enough effect; inconclusive = small, poorly fitted or top-dose-only effect, or another doubt; inactive = no such curve, though single readings can be large; an effect the other way counts as inactive or inconclusive.

Screening COc1cc(/C=C/c2nc3ccccc3c(=O)n2-c2ccccc2O)ccc1O returned PI4K2A inh 0, Tb PFK inh-1 -3%, Tb PGK inh inactive, Pin1 inhibitor inconclusive and PI5P4K alpha inh 1.
`Cc1ccc(C(=O)CSc2nnc(CNc3ccc(F)cc3)o2)cc1` gave PI4K2A inh 12, Tb PFK inh-1 17µM*, Tb PGK inh -2%, Pin1 inhibitor -4%, PI5P4K alpha inh 1, TbPFK ATP inconclusive and Tb PFK inh-2 24µM*.
`Cc1ccc(N2C(=O)NC(=O)/C(=C\c3cn(CC(=O)O)c4ccccc34)C2=O)cc1` gave PI4K2A inh -14, Tb PFK inh-1 9%, Tb PGK inh -9%, Pin1 inhibitor 32% and PI5P4K alpha inh -5.
O=C(Cc1ccc(Cl)c(Cl)c1)Nc1ccc(S(=O)(=O)Nc2ncccn2)cc1 was read as PI4K2A inh -2, Tb PFK inh-1 2.4µM*, Tb PGK inh -9%, Pin1 inhibitor 4%, PI5P4K alpha inh 0, TbPFK ATP 0.85µM* and Tb PFK inh-2 1.9µM*.
For Cc1nc(SCC(=O)c2ccc(F)cc2)n[nH]1 the results were PI4K2A inh 1, Tb PFK inh-1 21µM*, Tb PGK inh 0%, Pin1 inhibitor 6%, PI5P4K alpha inh -74*, TbPFK ATP inconclusive and Tb PFK inh-2 inconclusive.
Cc1ccc(-c2nc3c(=O)n(C)c(=O)nc-3n(C)n2)cc1 was read as Pin1 inhibitor 0%.
`O=C(OCc1ccc(Cl)c(Cl)c1)c1cnccn1` gave PI4K2A inh 2, Tb PFK inh-1 inconclusive, Tb PGK inh inactive, Pin1 inhibitor 1%, PI5P4K alpha inh 12, TbPFK ATP 24µM* and Tb PFK inh-2 27µM*.
`Cc1cc(SCC(=O)NC(=O)NCc2ccco2)nc2c(C)cccc12` gave PI4K2A inh -16, Tb PFK inh-1 inconclusive, Tb PGK inh inactive, Pin1 inhibitor 22%, TbPFK ATP inconclusive and Tb PFK inh-2 inconclusive.
`COc1ccc(-n2c(C)nc3cc(C(=O)N4CCC5(CC4)OCCO5)ccc32)cc1` gave PI4K2A inh -1, Tb PFK inh-1 -1%, Tb PGK inh 4%, Pin1 inhibitor 0% and PI5P4K alpha inh -6.
`Cc1ccc(C(C)(C)C)c(OCC(=O)Nc2ccc(Cl)cc2C(=O)c2ccccc2)c1` gave PI4K2A inh 8 and Pin1 inhibitor 1%.
Screening Cc1cccc(-n2c(-c3ccco3)nc3ccccc3c2=O)n1 returned PI4K2A inh 5, Tb PFK inh-1 8%, Tb PGK inh -3%, Pin1 inhibitor -3% and PI5P4K alpha inh 5.
CCN(CC)C(=O)c1ccc(NC(=O)CSc2nnnn2-c2cc(OC)ccc2OC)cc1 was read as PI4K2A inh -8, Tb PFK inh-1 -2% and Pin1 inhibitor inconclusive.
`CC(=O)NC1=NC(=O)/C(=C/c2cc(C)n(-c3cccc(C(=O)O)c3)c2C)S1` gave PI4K2A inh -9, Tb PFK inh-1 inconclusive, Tb PGK inh inconclusive, Pin1 inhibitor inconclusive, PI5P4K alpha inh inconclusive, TbPFK ATP inconclusive and Tb PFK inh-2 inconclusive.
`CN(C(=O)Oc1ccc([N+](=O)[O-])cc1)c1ccccc1` gave PI4K2A inh 2, Tb PFK inh-1 -1%, Tb PGK inh 2%, Pin1 inhibitor -2% and PI5P4K alpha inh 1.
Screening C=CCn1cc(C=C2C(=O)N(C)C(=O)N(C)C2=O)c2ccccc21 returned PI4K2A inh -6, Tb PFK inh-1 1%, Tb PGK inh 2%, Pin1 inhibitor inconclusive and PI5P4K alpha inh -1.
Cc1c(Cl)sn(-c2ccc(Cl)cc2)c1=O was read as PI4K2A inh 0, Tb PFK inh-1 6.7µM*, Tb PGK inh 2%, Pin1 inhibitor 1%, PI5P4K alpha inh -73*, TbPFK ATP 3µM* and Tb PFK inh-2 5.4µM*.
COc1ccc(OCCOc2cccc(C=C3C(=O)NC(=O)NC3=O)c2)cc1 was read as Tb PFK inh-1 1%.
For O=C(NCc1cccc(Cl)c1)c1cc(COc2ccc3ncccc3c2)on1 the results were PI4K2A inh 3, Tb PFK inh-1 15µM*, Tb PGK inh 7%, Pin1 inhibitor 24%, PI5P4K alpha inh -3, TbPFK ATP 12µM* and Tb PFK inh-2 13µM*.
`O=C(COc1ccc2ccccc2c1)NNC(=O)c1cccs1` gave PI4K2A inh 1, Tb PFK inh-1 inconclusive, Tb PGK inh inactive, Pin1 inhibitor 1%, PI5P4K alpha inh 0, TbPFK ATP -31% and Tb PFK inh-2 inconclusive.
Screening O=[N+]([O-])c1ccc(NCCNc2ccc([N+](=O)[O-])cc2)cc1 returned PI4K2A inh -1, Tb PGK inh inactive, Pin1 inhibitor inconclusive and PI5P4K alpha inh 1.
For C=C(C)C(=O)Nc1cccc(C2=NOC3(C2)C[C@@H](C(N)=O)N(C(=O)CC(c2ccccc2)c2ccccc2)C3)c1 (stereo partly drawn) the results were PI4K2A inh -5, Tb PFK inh-1 30µM*, Tb PGK inh 8.9µM*, Pin1 inhibitor -5%, PI5P4K alpha inh inconclusive, TbPFK ATP 1.5µM* and Tb PFK inh-2 inconclusive.
For COc1ccc2c3c1O[C@H]1[C@H](O)CC[C@H]4[C@@H](C2)N(C)CC[C@@]341 the results were PI4K2A inh inactive.
Screening O=C(COC(=O)Cc1cccc(C(F)(F)F)c1)NCc1ccco1 returned PI4K2A inh -21, Tb PFK inh-1 8.5µM*, Tb PGK inh inconclusive, Pin1 inhibitor -6%, PI5P4K alpha inh inconclusive, TbPFK ATP 3.8µM* and Tb PFK inh-2 11µM*.
`NCCNc1ccc([N+](=O)[O-])cc1` gave PI4K2A inh 10, Tb PFK inh-1 inconclusive, Tb PGK inh 0%, Pin1 inhibitor -2%, PI5P4K alpha inh -2, TbPFK ATP inconclusive and Tb PFK inh-2 inconclusive.
Screening CC(C)(O)C(Cl)(Cl)Cl returned PI4K2A inh 1.
`Cc1cccc2sc(NC(=O)c3cccn(Cc4ccccc4)c3=O)nc12` gave PI4K2A inh 3, Tb PGK inh -8% and Pin1 inhibitor 38%.
